Experimental data from PubChem BioAssay AID1159580 (chemical genetic matrix, 2015).
“And” between values parts separate entries of the source, which are not always exact repeats. Identical values can stand only once. Out of some 5,500 compounds screened, about 2,000 (36%) were called active. Roughly 18% stayed inconclusive and do not appear here. Rule as the data show it: active = normalized growth mostly below about 0.91 (no sharp cut-off); inconclusive = no clear call, values can overlap the other calls; inactive = mostly above about 0.92. This is one part of the list. The source holds several records for some structures; these can differ, active in one and inactive in another.

Assay: chemical genetic growth profiling, strain panel (AID 1159580);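 also: tested at 20 µM; growth read once vehicle control cultures reached saturation at 30 °C; 1 = growth at the plate median or of vehicle wells; lower values mean less growth of the strain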
Conditions: S. cerevisiae deletion strains, growth OD

Measured: normalized growth

O=C1c2c(O)ccc(O)c2C(=O)c2c(NCCNCCO)ccc(NCCNCCO)c21
inactive: locus YAL040C, strain CLN3, stronger effect = lower value 1.06 | locus YBR021W, strain FUR4, stronger effect = lower value 0.941 | locus YBR171W, strain sec66, stronger effect = lower value 0.911 | locus YBR229C, strain ROT2, stronger effect = lower value 1.03 | locus YCL029C, strain bik1, stronger effect = lower value 1.01 | locus YCL061C, strain MRC1 (second series), stronger effect = lower value 0.983 | locus YCL069W, strain vba3, stronger effect = lower value 0.946 | locus YDL035C, strain GPR1, stronger effect = lower value 0.976 | locus YDL040C, strain nat1, stronger effect = lower value 1.03 | locus YDL074C, strain BRE1, stronger effect = lower value 0.897 | locus YDL101C, strain DUN1, stronger effect = lower value 1.01 | locus YDL134C, strain PPH21, stronger effect = lower value 0.977 | locus YDL185W, strain tfp1, stronger effect = lower value 0.943 | locus YDR001C, strain nth1, stronger effect = lower value 1.01 | locus YDR101C, strain arx1, stronger effect = lower value 1.04 | locus YDR150W, strain NUM1, stronger effect = lower value 0.993 | locus YDR162C, strain NBP2, stronger effect = lower value 0.921 | locus YDR318W, strain mcm21, stronger effect = lower value 0.982 | locus YDR334W, strain swr1, stronger effect = lower value 0.981 | locus YDR363W, strain ESC2, stronger effect = lower value 0.919 | locus YDR502C, strain sam2, stronger effect = lower value 0.983 | locus YEL061C, strain CIN8, stronger effect = lower value 1.02 | locus YER002W, strain NOP16, stronger effect = lower value 1.05 | locus YER110C, stronger effect = lower value 1.07 | locus YER155C, strain BEM2 (second series), stronger effect = lower value 0.965 | locus YER155C, strain BEM2, stronger effect = lower value 1.04 | locus YER167W, strain BCK2, stronger effect = lower value 0.96 | locus YGL078C, strain dbp3, stronger effect = lower value 0.942 | locus YGL086W, strain mad1, stronger effect = lower value 1.01 | locus YGL227W, strain vid30, stronger effect = lower value 1.08 | locus YGL248W, strain PDE1, stronger effect = lower value 1.02 | locus YGR078C, strain PAC10, stronger effect = lower value 1.01 and 1.07 | locus YGR135W, strain pre9, stronger effect = lower value 0.942 | locus YGR252W, strain gcn5, stronger effect = lower value 0.924 | locus YHR013C, strain ard1, stronger effect = lower value 0.878 | locus YHR079C, strain IRE1 (second series), stronger effect = lower value 1 | locus YHR079C, strain IRE1, stronger effect = lower value 0.951 | locus YHR094C, strain hxt1, stronger effect = lower value 1.05 | locus YHR129C, strain ARP1, stronger effect = lower value 1.02 | locus YHR200W, strain rpn10, stronger effect = lower value 0.985 | locus YIL066C, strain RNR3, stronger effect = lower value 0.992 | locus YIL073C, strain SPO22, stronger effect = lower value 0.917 | locus YIL125W, strain kgd1, stronger effect = lower value 0.986 | locus YIR030C, strain dcg1, stronger effect = lower value 1.02 | locus YJL134W, strain LCB3, stronger effect = lower value 1.04 | locus YJL154C, strain vps35, stronger effect = lower value 1.05 | locus YJL168C, strain set2, stronger effect = lower value 1.05 | locus YJL187C, strain SWE1 (second series), stronger effect = lower value 0.968 | locus YJL187C, strain SWE1, stronger effect = lower value 0.997 | locus YJR066W, strain TOR1, stronger effect = lower value 0.85 | locus YJR075W, strain HOC1, stronger effect = lower value 0.968 | locus YKL009W, strain mrt4, stronger effect = lower value 0.925 | locus YKL085W, strain MDH1 (second series), stronger effect = lower value 1.05 | locus YKL085W, strain MDH1, stronger effect = lower value 1.05 | locus YKL190W, strain CNB1, stronger effect = lower value 0.998 | locus YKR026C, strain gcn3, stronger effect = lower value 1.04 | locus YKR091W, strain srl3, stronger effect = lower value 1.01 | locus YLL041C, strain sdh2, stronger effect = lower value 1.01 | locus YLR039C, strain RIC1, stronger effect = lower value 0.707 | locus YLR058C, strain SHM2, stronger effect = lower value 1.02 | locus YLR102C, strain apc9, stronger effect = lower value 1.06 | locus YLR258W, strain gsy2, stronger effect = lower value 0.94 | locus YLR262C, strain YPT6, stronger effect = lower value 0.711 | locus YLR330W, strain CHS5, stronger effect = lower value 1.03 | locus YLR342W, strain FKS1 (second series), stronger effect = lower value 0.871 | locus YLR357W, strain rsc2, stronger effect = lower value 0.976 | locus YLR371W, strain rom2, stronger effect = lower value 1.01 | locus YLR418C, strain cdc73, stronger effect = lower value 1.02 | locus YML016C, strain PPZ1, stronger effect = lower value 1.03 | locus YML124C, strain tub3, stronger effect = lower value 1.05 | locus YMR125W, strain sto1, stronger effect = lower value 0.982 | locus YMR129W, stronger effect = lower value 0.941 | locus YMR205C, strain PFK2, stronger effect = lower value 0.975 | locus YMR223W, strain ubp8, stronger effect = lower value 0.91 | locus YMR263W, strain SAP30, stronger effect = lower value 0.954 and 1.02 | locus YNL067W, strain RPL9B, stronger effect = lower value 0.976 | locus YNL128W, strain TEP1, stronger effect = lower value 1.07 | locus YNL175C, strain NOP13, stronger effect = lower value 1.07 | locus YNL197C, strain WHI3, stronger effect = lower value 1.06 | locus YNL233W, strain BNI4, stronger effect = lower value 0.966 | locus YNL271C, strain bni1, stronger effect = lower value 0.944 | locus YNL298W, strain CLA4, stronger effect = lower value 0.989 | locus YNL307C, strain MCK1, stronger effect = lower value 1.08 | locus YNL322C, strain KRE1 (second series), stronger effect = lower value 0.933 | locus YNL322C, strain KRE1, stronger effect = lower value 1.01 | locus YOL012C, strain htz1 0.838 | locus YOL147C, strain pex11, stronger effect = lower value 1.07 | locus YOR061W, strain CKA2, stronger effect = lower value 1.01 | locus YOR069W, strain VPS5, stronger effect = lower value 1.02 | locus YOR083W, strain WHI5 (second series), stronger effect = lower value 1 | locus YOR136W, strain idh2, stronger effect = lower value 1.01 | locus YOR144C, strain elg1, stronger effect = lower value 0.984 | locus YOR231W, strain MKK1, stronger effect = lower value 0.927 | locus YOR265W, strain rbl2, stronger effect = lower value 0.932 | locus YOR316C, strain cot1, stronger effect = lower value 1.06 | locus YPL078C, strain atp4, stronger effect = lower value 0.974 | locus YPL106C, strain sse1, stronger effect = lower value 1.07 | locus YPL240C, strain hsp82, stronger effect = lower value 1.03 | locus YPL241C, strain CIN2, stronger effect = lower value 1.04 | locus YPL256C, strain CLN2, stronger effect = lower value 0.959 | locus YPR119W, strain clb2, stronger effect = lower value 1.05 | locus YPR141C, strain kar3, stronger effect = lower value 1.05 | locus YPR163C, strain tif3, stronger effect = lower value 1.03 | locus YPR167C, strain met16, stronger effect = lower value 0.993 | strain wtn01, stronger effect = lower value 0.963
0.968 (inactive) and 0.9 (active): locus YAL013W, strain DEP1, stronger effect = lower value
1.03 (inactive) and 0.713 (active): locus YHR030C, strain SLT2, stronger effect = lower value
0.916 (inactive) and 0.755 (active): locus YJL095W, strain BCK1, stronger effect = lower value
active: locus YAL021C, strain ccr4, stronger effect = lower value 0.499 | locus YAL026C, strain drs2, stronger effect = lower value 0.363 | locus YAL030W, strain snc1, stronger effect = lower value 0.839 | locus YBL061C, strain skt5, stronger effect = lower value 0.81 | locus YBR009C, strain hhf1, stronger effect = lower value 0.831 | locus YBR023C, strain chs3, stronger effect = lower value 0.868 | locus YBR231C, strain swc5, stronger effect = lower value 0.84 | locus YBR279W, strain paf1, stronger effect = lower value 0.669 | locus YCL011C, strain gbp2, stronger effect = lower value 0.894 | locus YCL016C, strain dcc1, stronger effect = lower value 0.385 | locus YCL061C, strain MRC1, stronger effect = lower value 0.868 | locus YCR088W, strain abp1, stronger effect = lower value 0.828 | locus YDL005C, strain med2, stronger effect = lower value 1.12 [resistant] | locus YDL192W, strain arf1, stronger effect = lower value 0.889 | locus YDR069C, strain doa4, stronger effect = lower value 0.684 | locus YDR137W, strain rgp1, stronger effect = lower value 0.572 | locus YDR159W, strain sac3, stronger effect = lower value 0.788 | locus YDR195W, strain ref2 0.764 | locus YDR297W, strain sur2, stronger effect = lower value 0.885 | locus YDR335W, strain msn5, stronger effect = lower value 0.821 | locus YDR388W, stronger effect = lower value 0.892 | locus YDR392W, strain spt3, stronger effect = lower value 1.28 [resistant] | locus YEL003W, strain gim4, stronger effect = lower value 0.878 | locus YEL037C, strain rad23, stronger effect = lower value 0.818 | locus YEL061C, strain CIN8 (second series), stronger effect = lower value 0.896 | locus YER015W, strain faa2, stronger effect = lower value 0.865 | locus YER016W, strain bim1, stronger effect = lower value 0.793 | locus YER111C, strain swi4, stronger effect = lower value 0.397 | locus YFR010W, strain ubp6, stronger effect = lower value 0.564 | locus YGL167C, strain pmr1, stronger effect = lower value 0.619 | locus YGL173C, strain kem1, stronger effect = lower value 0.57 | locus YGL240W, strain doc1, stronger effect = lower value 0.696 | locus YGL253W, strain hxk2, stronger effect = lower value 0.738 | locus YHR027C, strain rpn1, stronger effect = lower value 0.756 | locus YHR142W, strain chs7, stronger effect = lower value 0.582 | locus YJL092W, strain hpr5, stronger effect = lower value 0.609 | locus YJL095W, strain BCK1 (second series), stronger effect = lower value 0.482 | locus YJL115W, strain asf1, stronger effect = lower value 0.321 | locus YJL129C, strain trk1, stronger effect = lower value 0.306 | locus YJL164C, strain tpk1, stronger effect = lower value 0.735 | locus YJL166W, strain qcr8, stronger effect = lower value 0.858 | locus YJR043C, strain POL32, stronger effect = lower value 0.779 | locus YKL068W, stronger effect = lower value 1.06 [resistant] | locus YKL160W, strain elf1, stronger effect = lower value 0.858 | locus YKR001C, strain vps1, stronger effect = lower value 0.74 | locus YLL001W, strain dnm1, stronger effect = lower value 0.727 | locus YLL026W, stronger effect = lower value 0.914 | locus YLR027C, strain aat2, stronger effect = lower value 0.855 | locus YLR113W, strain HOG1, stronger effect = lower value 0.828 | locus YLR221C, strain rsa3, stronger effect = lower value 0.865 | locus YLR262C, strain YPT6 (second series), stronger effect = lower value 0.443 | locus YLR268W, strain sec22, stronger effect = lower value 0.857 | locus YLR320W, strain mms22, stronger effect = lower value 0.248 | locus YLR342W, strain FKS1, stronger effect = lower value 0.83 | locus YLR370C, strain arc18, stronger effect = lower value 0.28 | locus YLR384C, strain iki3, stronger effect = lower value 0.745 | locus YML032C, strain rad52, stronger effect = lower value 0.19 | locus YML120C, strain ndi1, stronger effect = lower value 0.878 | locus YMR058W, strain fet3, stronger effect = lower value 0.396 | locus YMR078C, strain ctf18, stronger effect = lower value 0.429 | locus YMR231W, strain pep5, stronger effect = lower value 0.174 | locus YMR307W, strain GAS1, stronger effect = lower value 0.562 and 0.648 | locus YNL071W, strain lat1, stronger effect = lower value 1.12 [resistant] | locus YNL183C, strain NPR1, stronger effect = lower value 0.815 | locus YNL209W, strain ssb2, stronger effect = lower value 0.825 | locus YNL224C, strain SQS1, stronger effect = lower value 1.08 [resistant] | locus YNL248C, strain rpa49, stronger effect = lower value 0.678 | locus YNL250W, strain rad50, stronger effect = lower value 0.181 | locus YNR049C, strain mso1, stronger effect = lower value 0.912 | locus YNR052C, strain pop2, stronger effect = lower value 0.69 | locus YOL006C, strain TOP1, stronger effect = lower value 0.424 | locus YOR001W, strain rrp6, stronger effect = lower value 0.681 | locus YOR070C, strain gyp1, stronger effect = lower value 0.734 | locus YOR080W, strain dia2, stronger effect = lower value 0.447 | locus YOR083W, strain WHI5, stronger effect = lower value 0.726 | locus YOR106W, strain vam3, stronger effect = lower value 0.363 | locus YOR184W, strain ser1, stronger effect = lower value 0.802 | locus YOR270C, strain vph1, stronger effect = lower value 0.327 | locus YOR290C, strain snf2, stronger effect = lower value 0.653 | locus YPL051W, strain arl3, stronger effect = lower value 0.869 | locus YPL055C, strain LGE1, stronger effect = lower value 0.868
